The campaign covered roughly 350,000 compounds. About 1,600 (0.46%) were called active. The sample holds actives, similar compounds and a random draw of the others, so the mix is not that of the screen.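 Rule for the calls: active = every replicate reaching a set inhibition limit, whatever the replicate mean (cut at about 25% in these data); inconclusive = mean inhibition reaches that limit but some replicates miss it; inactive = the rest.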

Inhibition data for 44 molecules are collected here from PubChem BioAssay AID651704 (Broad Institute, 2012).

The target of the test is Protein AF-9 (Homo sapiens) (UniProt P42568). As to the kind of experiment: inhibitors of AF4 peptide binding to AF9, primary screen, biochemical, AlphaScreen, biotin-AF4 peptide, FLAG-AF9, single point (AID 651704).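 Note: 0% = plate neutral control median and 100% = total signal loss.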 The settings on record: at 10 µM, active compounds read high.
Chain of Protein AF-9 (Homo sapiens) (P42568 whole entry, looked up): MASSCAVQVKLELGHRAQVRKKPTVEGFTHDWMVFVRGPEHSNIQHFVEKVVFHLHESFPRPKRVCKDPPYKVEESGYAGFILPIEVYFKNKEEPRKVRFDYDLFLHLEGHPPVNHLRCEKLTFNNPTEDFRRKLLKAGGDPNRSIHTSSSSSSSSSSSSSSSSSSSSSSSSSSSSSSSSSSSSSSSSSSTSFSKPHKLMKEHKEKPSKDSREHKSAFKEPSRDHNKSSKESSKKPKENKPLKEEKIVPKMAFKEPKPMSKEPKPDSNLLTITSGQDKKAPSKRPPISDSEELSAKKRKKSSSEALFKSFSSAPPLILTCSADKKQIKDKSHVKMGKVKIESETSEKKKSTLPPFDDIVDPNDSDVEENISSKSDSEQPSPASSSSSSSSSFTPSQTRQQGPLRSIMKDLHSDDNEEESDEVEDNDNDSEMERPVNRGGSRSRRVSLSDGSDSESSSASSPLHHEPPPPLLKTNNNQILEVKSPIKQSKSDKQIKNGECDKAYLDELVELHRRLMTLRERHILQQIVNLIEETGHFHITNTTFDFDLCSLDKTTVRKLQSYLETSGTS
For the molecule `Cc1cc2oc3ccc(NCCC4CCCN4C)cc3c(=O)c2cc1C` (centres undefined), the inhibition was 27.8% (active). For the molecule `CCCC(C)NC(=O)C1CCN(C(=O)C2CC(=O)N(c3ccc(C)cc3)C2)CC1` (centres undefined), the inhibition was -6.07% (inactive).

On to `COc1ccccc1-c1ccc([C@H]2[C@@H](CO)N(CC3CC3)C23CN(S(C)(=O)=O)C3)cc1`, for which the inhibition is 0.485% (inactive). As for `C[C@@H]1CN([C@@H](C)CO)C(=O)c2c(c3ccccc3n2C)-c2ccccc2CO[C@@H]1CN(C)Cc1cccc(C(=O)O)c1`, the inhibition is -2.44% (inactive).

Take `CN(C)C(=O)c1ccc(-c2ccccc2[C@@H]2[C@@H](C#N)N(C(=O)C3CCCC3)[C@H]2CO)cc1`: the inhibition was -1.75% (inactive). Consider `C[C@@H]1CN([C@H](C)CO)C(=O)c2cc(-c3ccc(F)cc3)cnc2O[C@@H]1CN(C)Cc1ccc(C(=O)O)cc1`, for which the inhibition was -1.88% (inactive).

With `O=C(NCCCN1CCOCC1)c1ccc([N+](=O)[O-])cc1[N+](=O)[O-]`, the inhibition was -2.14% (inactive). In the case of `CN(C)C(=O)c1cccc(-c2cnc3c(NC=O)cc(-c4ccc(F)cc4)cn23)c1`, the inhibition was 3.38% (inactive). As for `COc1ccc(OCC(=O)Nc2ccc(N3CCC(C)CC3)cc2)cc1`, the figure is 1.34% (inactive); as for `Cc1cc2oc(=O)cc(CN3CCN(Cc4ccccc4)CC3)c2cc1C`, 2.48% (inactive). As for `COc1ccc(CN(C)C[C@@H]2OCCCC[C@H](C)Oc3ccc(NS(=O)(=O)c4cccs4)cc3C(=O)N([C@H](C)CO)C[C@@H]2C)cc1`, the figure is 5.32% (inactive); as for `COC(=O)c1c(C)oc(C)c1S(=O)(=O)Nc1ccc(C(C)C)cc1`, 0.192% (inactive); as for `O=C(c1cccc(F)c1)N1CC[C@@H]2[C@H](CO)Nc3ccc(C#Cc4ccccc4)cc3[C@@H]21`, -0.355% (inactive). The same measure for `C[C@@H]1CCCCO[C@H](CN(C)C(=O)C2CCCCC2)[C@@H](C)CN([C@@H](C)CO)C(=O)c2cc(NC(=O)Nc3ccccc3)ccc2O1`: 5.54% (inactive); for `COc1ccc(C#Cc2ccc([C@H]3[C@H]4CN(C(=O)c5ccncc5)CC(=O)N4[C@H]3CO)cc2)cc1`: -4.11% (inactive); for `CC(C)CC(CO)N1CCN(C(=O)c2ccc(Cl)cc2Cl)CCC1=O` (centres undefined): 38.9% (active). As for `CN(C)c1ccc(Nc2c3c4c(cccc4n(C)c2=O)C(=O)c2ccccc2-3)cc1`, the inhibition was 64.1% (active).

Turning to `CCNC(=O)C[C@@H]1CC[C@@H]2[C@H](COC[C@H](O)CN2S(=O)(=O)c2ccc(Oc3ccccc3)cc2)O1`, the inhibition was -1.5% (inactive). The same measure for `COc1ccccc1NC(=O)N1CCCCN2[C@H](CO)[C@H](c3ccc(C#CC4CC4)cc3)[C@@H]2C1`: 6.56% (inactive). As for `COc1cccc(S(=O)(=O)Nc2ccc3c(c2)[C@H]2C[C@H](CC(=O)O)O[C@H](CO)[C@H]2O3)c1`, the figure is -1.01% (inactive); as for `Cc1ccc(S(=O)(=O)N2C[C@@H](O)COC[C@@H]3O[C@H](CC(=O)NCCCN(C)C)CC[C@H]32)cc1`, -2.12% (inactive). For `CO[C@@H]1CN(C)C(=O)c2ccc(NC(=O)c3ccccc3F)cc2OC[C@@H](C)N(CC2CCOCC2)C[C@H]1C`, the inhibition was 1.64% (inactive). The same measure for `C[C@@H]1CCCCO[C@@H](CN(C)Cc2ccncc2)[C@H](C)CN([C@H](C)CO)C(=O)c2cc(N(C)C)ccc2O1`: 1.48% (inactive); for `CCC(=O)Nc1ccc2c(c1)C(=O)N(C)[C@@H]1CC[C@@H](CC(=O)NCCN3CCCCC3)O[C@@H]1CO2`: 0.544% (inactive); for `COc1ccc(NS(=O)(=O)c2cc3c(cc2C)N(C(C)=O)CCO3)cc1`: 52.8% (active). Regarding `CN(Cc1ccccc1F)c1cc2c(c3c1ccn3C)C1CCC2O1` (centres undefined), the inhibition was 28.6% (active). As to `CC(C)CC#Cc1ccc2c(c1)O[C@@H](CN(C)C(=O)Nc1ccccc1F)[C@@H](C)CN([C@@H](C)CO)S2(=O)=O`, the inhibition is 1.25% (inactive).

With `O=C(NC1CCCCC1)N1CC2(C1)[C@@H](c1ccccc1)[C@@H](CO)N2CC1CCOCC1`, the inhibition is -1.54% (inactive). Regarding `O=C(c1ccc(F)cc1)n1cc(C(=S)N2CCOCC2)c2ccccc21`, the inhibition is 9.22% (inactive). As for `C[C@@H]1CN([C@@H](C)CO)C(=O)CCCn2nncc2CO[C@H]1CN(C)C(=O)CCCN(C)C`, the figure is -5.71% (inactive).

On to `CCN(CC)c1ccc(/C=N/NC(=O)c2cnccn2)c(O)c1`, for which the inhibition was -1.45% (inactive).

For the molecule `C[C@H](CO)N1C[C@H](C)[C@H](CN(C)C(=O)CCN(C)C)OCc2ccccc2-c2c(n(C)c3ccccc23)C1=O`, the inhibition was 2.11% (inactive).

For the molecule `COc1ccc2c3c([nH]c2c1)[C@H](CO)N(Cc1cccc(F)c1)CC31CCN(CC2CC2)CC1`, the inhibition was 35.1% (active). As for `O=C([C@@H]1[C@@H](CO)[C@@H]2Cn3c(ccc(-c4ccccc4F)c3=O)[C@H]1N2C(=O)C1CCC1)N1CCCCC1`, the figure is -3.29% (inactive); as for `Cc1cc(Nc2ccc(C(=O)N3CCCCC3)cc2)c2cccc(C)c2n1`, -1.38% (inactive). As for `COc1ccc(C(=O)C2CCCN(Cc3ccc4nonc4c3)C2)c(C)c1` (centres undefined), the figure is 29.4% (active). With `O=C(Nc1nnc(SCc2c(Cl)cccc2Cl)s1)c1cccc([N+](=O)[O-])c1`, the inhibition is 1.85% (inactive). The same measure for `O=S(=O)(NC1CCCCC1N1CCC(O)CC1)c1ccc(Cl)cc1` (centres undefined): 3.3% (inactive). On to `CCN(CC(=O)Nc1ccc(NC(C)=O)cc1)C(=O)C1CC(=O)N(Cc2ccc(C)cc2)C1` (centres undefined), for which the inhibition was 9.28% (inactive).

Consider `CC(C)NC(=O)N(C)C[C@H]1OCCCC[C@H](C)Oc2ccc(NS(=O)(=O)c3ccc(Cl)cc3)cc2C(=O)N([C@@H](C)CO)C[C@H]1C`, for which the inhibition was -0.682% (inactive). Take `CO[C@H]1CN(C)C(=O)c2ccc(NC(=O)C3CC3)cc2OC[C@@H](C)N(Cc2ccc(F)cc2)C[C@@H]1C`: the inhibition was 2.37% (inactive). The same measure for `COc1ccccc1-c1cc(NC(C)=O)c2ncc(-c3ccc(F)cc3)n2c1`: -6.86% (inactive); for `CCCNC(=O)N1CC2(CCN(C(=O)C3CC3)CC2)c2c([nH]c3cc(OC)ccc23)[C@H]1CO`: -0.242% (inactive); for `Cc1cc(C)nc(N/N=C/c2c(CO)cnc(C)c2O)n1`: -5.08% (inactive).

What is called inhibition is the drop in the measured response relative to a control, in per cent.
